# KB-3-1 cytotox – KB-3-1 parental cell cytotoxicity; KB-3-1 viability, CellTiter-Glo ATP luminescence, 72 h; Potency, µM (doses to about 46.1 µM), usual class: cytotoxic; 400,000 tested, 1.4% active; note: nearly all actives have a fitted effect of over 60% in size
#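 Luminescent ATP read-out (CellTiter-Glo) measures survival of drug-naive KB-3-1 cells after 72 h compound exposure at 37 °C. Titration series was screened from lowest to highest concentration, with DMSO vehicle plates as background controls.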
# MCF10A rereplic – inducers of DNA re-replication in MCF 10A breast cells. Potency, µM (top dose mostly 46.1 µM), most hits filed as activators. MCF 10A DNA re-replication, Hoechst nuclear intensity, 48 h. AID 624296. 350,000 tested, 2.9% active; note: nearly all actives have a fitted effect of over 50% in size
# KB-V1 cytotox – KB-V1 MDR subline cytotoxicity; KB-V1 MDR cells viability, CellTiter-Glo, 72 h; Potency, µM (series often up to 46.1 µM), hits mostly cytotoxic; 400,000 tested, 3.4% active; AID 1347076; note: nearly all actives have a fitted effect of over 60% in size
#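 KB-V1 MDR subline cells in DMEM (phenol-red free, 10% FBS) exposed to compounds in qHTS concentration series for 72 h at 37 degrees C. Viability read by CellTiter-Glo luminescence; concentration-effect curves fitted after normalization and correction.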
# SW480 rereplic – DNA re-replication induction in SW480 cells; SW480 DNA re-replication, Hoechst DNA content imaging, 48 h; Potency, µM (highest dose often 46.1 µM), most hits filed as activators; 340,000 tested, 1.8% active; AID 624297; note: nearly all actives have a fitted effect of over 55% in size
#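 Readout is total intensity of Hoechst-stained nuclei, excited at 405 nm and collected at 500-530 nm. Compound treatment lasted 48 hr at 37 C in 5% CO2 before staining.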
# IL-1B inflam inh – inflammasome signaling inhibition, IL-1 beta readout; 360,000 tested, 4.7% active; activity change, % at 57.5 µM; THP-1 LPS/ATP IL-1B secretion, AlphaLISA, 16 h; stronger effect = lower value; in the data active = activity change below about -50%; inconclusive = mostly about -30% to -49%
#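 Secreted IL-1B measured by AlphaLISA bead assay after 16 h compound exposure of THP-1 cells; compounds (final up to 57.5 uM) added 1 h before LPS (250 ng/mL) and ATP (1.25 mM) stimulation; lower signal means less secretion.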
# Hits are given with their value; - = inactive; ? = inconclusive; . = no result shown; [ ] = remark or other dose. An excerpt weighted towards active compounds, which were near 9.9% of everything screened. Unless noted, calls come from the whole dose curve; as a rule, active = well fitted curve in the direction sought with a large enough effect; inconclusive = small, poorly fitted or top-dose-only effect, or another doubt; inactive = no such curve, though single readings can be large; an effect the other way counts as inactive or inconclusive.
SMILES,KB-3-1 cytotox,MCF10A rereplic,KB-V1 cytotox,SW480 rereplic,IL-1B inflam inh
COC(=O)C1CN(C#N)N(c2ccc(Cl)cc2)C12c1ccccc1-c1ccccc12 (stereo not given),5.2µM,7.1µM,12µM,3.3µM,-97
O=C1C2CCCC1C(N1CCCCC1)CC2 (stereo not given),-,-,-,-,-
Cc1ccccc1-[n+]1c(-c2ccccc2)cc(-c2ccccc2)cc1-c1ccccc1,6.51µM,-,-,2.31µM,-89.8
Cc1ccc(Cn2cccc(C(=O)Nc3cc(C)on3)c2=O)cc1,-,.,-,.,.
Clc1cccc(/C=N\Nc2nccs2)c1,-,5.8µM,?,-,-
Cc1nc2cc(C(F)(F)F)ccc2n1C1CCN(Cc2nnnn2Cc2ccc3c(c2)OCO3)CC1,?,?,18µM,-,-71
CC(=O)O[C@@]12CO[C@@H]1C[C@H](O)[C@@]1(C)C(=O)[C@H](O)C3=C(C)[C@@H](OC(=O)[C@H](O)[C@@H](NC(=O)c4ccccc4)c4ccccc4)C[C@@](O)([C@@H](OC(=O)c4ccccc4)C12)C3(C)C (stereo not given in full),0.0073µM,?,8.2µM,2.59µM,-
C=C1C(=O)[C@@]23C[C@H]4[C@@H]5[C@@]6(C)CCC[C@@]57[C@@H]2[C@@H](O)[C@@H]1C[C@H]3[C@H]7N4C6,?,15µM,-,?,-108
COC(=O)C1=C(c2ccc(-c3ccccc3)c(F)c2)C[C@@H]2CC[C@H]1N2C(=O)NC1Cc2ccccc2C1,?,-,-,3.66µM,-
CC12CC[C@H]3[C@@H](CCC4(O)C[C@H](O)CCC34/C=N/NC(=O)Cc3ccccc3)C1(O)CCC2C1=CC(=O)OC1 (stereo not given in full),-,-,-,-,-
COC(=O)C1=C(c2ccc(-c3ccccc3)c(F)c2)C[C@@H]2CC[C@H]1N2C(=O)NCC1CC1,?,?,?,?,-
CC=CC(C)=CC(C)C(=O)CC(O)CC1CC(=O)NC(=O)C1 (stereo not given),-,.,-,.,-
COc1ccc(OC(=O)N(C)C[C@H]2OCc3cnnn3CCCC(=O)N([C@H](C)CO)C[C@H]2C)cc1,-,.,-,.,-
COc1ccc(-n2c(SCCN(C)C)nc3ccccc3c2=O)cc1,-,-,-,-,-
C[C@H]1[C@@H](OS(=O)(=O)O)C[C@@H]2C[C@H]([C@@H](O)c3cc(=O)[nH]c(=O)[nH]3)NC3=NC[C@H]1N32,1.03µM,?,2.06µM,?,-
O=c1[nH]c2ccccc2n1C1CCN(CCCC(c2ccc(F)cc2)c2ccc(F)cc2)CC1,?,?,12µM,-,-80
O=c1c2ccccc2nc(/C=C/c2ccccc2F)n1-c1ccccc1O,-,-,-,?,-87
Cc1cc(C)cc(C(=O)OC2CC3CCC(C2)N3C)c1 (stereo not given),.,?,.,-,.
O=C(O)c1ccccc1NS(=O)(=O)c1cccc(N=Nc2c(O)[nH]c(=S)[nH]c2=O)c1,-,-,-,-,-
Cc1ccc2c(C)c3ccc4ccccc4c3c[n+]2c1,?,-,-,-,-66
CC12CC[C@H]3[C@@H](CCC4(O)C[C@H](O)CCC34/C=N/NC(=O)c3ccccc3[N+](=O)[O-])C1(O)CCC2C1=CC(=O)OC1 (stereo not given in full),9.2µM,16µM,?,-,?
O=C1NC(=O)C(=Cc2ccc(-c3ccc(Cl)cc3)o2)C(=O)N1,-,-,?,-,-108.0
COc1cc2c(cc1OC)[C@@]13CCN4CC5=CCOC6CC(=O)N2C1[C@H]6[C@@H]5C[C@@H]43 (stereo not given in full),.,-,.,-,.
CC(C)N(CC[C@@](C(N)=O)(c1ccccc1)c1ccccn1)C(C)C,.,-,.,-,.
CN1C(=O)NC(=O)/C(=C\C=C\c2ccccc2[N+](=O)[O-])C1=O,?,?,-,15µM,-98
SMILES,KB-3-1 cytotox,MCF10A rereplic,KB-V1 cytotox,SW480 rereplic,IL-1B inflam inh
CC1CCN(C(CC(=O)c2ccccc2)C(=O)c2ccccc2)CC1 (stereo not given),-,3.7µM,-,6.5µM,-67
CCOC(=O)C1(c2ccccc2)CCN(CC(=O)Nc2ccc(C)cc2)CC1,-,-,?,?,-
CN1CCN(CCOC2c3ccccc3CSc3ccc(Cl)cc32)CC1 (stereo not given),?,23.1µM,?,?,-87.1
COCCOc1ccc(C(F)(F)F)cc1NC(=O)CN1C(=O)NC2(CCCc3ccccc32)C1=O (stereo not given),-,-,-,?,-
CCN1CCC[C@@H](OC(=O)C(c2ccccc2)c2ccccc2)C1,.,-,.,-,.
CC(=O)O[C@H]1C(=O)[C@@]2(C)C([C@H](OC(=O)c3ccccc3)[C@]3(O)C[C@H](O)C(C)=C1C3(C)C)[C@]1(OC(C)=O)CO[C@@H]1C[C@H]2O (stereo not given in full),?,-,?,?,-
CO[C@H]1[C@@H](O)CC(OC2[C@@H](O)CC(OC3[C@@H](O)C[C@H](OC4CC[C@@]5(C)C(CCC6C5CC(O)[C@]5(C)[C@H](C7=CC(=O)OC7)CCC65O)C4)O[C@@H]3C)O[C@@H]2C)O[C@@H]1C (stereo not given in full),.,-,.,-,.
COc1cc(OC)cc(-c2sc3ccc(OC)cc3c2-c2ccc(OCCN3CCOCC3)cc2)c1,-,?,-,?,-
Oc1cc(Cl)cc(Cl)c1Cl,-,?,-,-,-
Clc1ccc2c(c1)C(OC1CN3CCC1CC3)c1ccccc1CS2 (stereo not given),?,?,16.4µM,?,-104.3
CNc1ccc(C(=O)CC(O)CCC(C)C2OC(=O)CC(O)CC(=O)CC(O)CC(O)CC(O)CC(O)CC3(O)CC(O)C(C(=O)OC)C(CC(O[C@@H]4OC(C)C(O)C(N)C4O)/C=C/C=C/C=C/C=C/C=C/C=C/C=C/C2C)O3)cc1 (stereo not given in full),.,-,.,-,.
CCN(CC)CCN1C(=O)CN=C(c2ccccc2F)c2cc(Cl)ccc21,.,-,.,-,.
C=CCC1(C(C)CCC)C(=O)N=C(S)NC1=O (stereo not given),.,-,.,-,.
O=C(c1cccs1)c1cn(Cc2ccccc2Cl)c2ccccc12,-,-,7.31µM,-,?
COc1ccc(/C=N\NC(=O)c2cccc(F)c2)cc1COc1ccccc1,-,?,?,1.5µM,-
CC1CCC/C=C/C2CC(O)CC2C(O)/C=C/C(=O)O1 (stereo not given),?,?,?,0.1µM,-56
CCOC(=O)[C@]12Cc3ccccc3[C@H]1N(Cc1ccccc1)C(=O)c1cc(F)c(F)cc12,23µM,.,10µM,.,-67
CCCCCCOc1ccc(C(=O)n2cnc(N)n2)cc1,-,23µM,-,-,-
CCN(Cc1ccc(Cl)nc1)/C(=C/[N+](=O)[O-])NC,.,-,.,-,.
CC(C)(C)OC(=O)N(CCc1ccccc1)Cc1ccc(OCc2cccc(NC(=O)c3ccccc3)c2)cc1,-,-,-,?,-
C[C@]12CC[C@H](O)C[C@H]1CC[C@@H]1[C@@H]2CC[C@]2(C)[C@@H](C3=CC(=O)OC3)CC[C@]12O,1.6µM,?,1.5µM,?,?

# From PubChem
